Results as given in PubChem BioAssay AID1159580 (chemical genetic matrix, 2015).
Several values for one entry are separate records, joined by “and”; a condition that tells them apart may be missing. Identical values can stand only once. Out of some 5,500 compounds screened, about 2,000 (36%) were called active. About 18% were inconclusive and are not listed. Some of the results follow. Unmarked numbers belong to inactive results. Rule as the data show it: active = normalized growth mostly below about 0.91 (no sharp cut-off); inconclusive = no clear call, values can overlap the other calls; inactive = mostly above about 0.92.

Experiment: chemical genetic growth profiling, strain panel (AID 1159580);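 also: tested at 20 µM; growth read once vehicle control cultures reached saturation at 30 °C; 1 = growth at the plate median or of vehicle wells; lower values mean less growth of the strain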
Details: S. cerevisiae deletion strains, growth OD

CCCC(C)C1(CC)C(=O)N=C(S)NC1=O (stereo unspecified)
normalized growth (locus YAL013W, strain DEP1, hits give low values): 1.01
normalized growth (locus YAL021C, strain ccr4, hits give low values): 0.993
normalized growth (locus YAL026C, strain drs2, hits give low values): 0.994
normalized growth (locus YAL030W, strain snc1, hits give low values): 0.983
normalized growth (locus YBL061C, strain skt5, hits give low values): 1.01
normalized growth (locus YBR009C, strain hhf1, hits give low values): 0.992
normalized growth (locus YBR021W, strain FUR4, hits give low values): 1.01
normalized growth (locus YBR023C, strain chs3, hits give low values): 0.989
normalized growth (locus YBR171W, strain sec66, hits give low values): 0.993
normalized growth (locus YBR229C, strain ROT2, hits give low values): 1.01
normalized growth (locus YBR231C, strain swc5, hits give low values): 1.01
normalized growth (locus YBR279W, strain paf1, hits give low values): 0.998
normalized growth (locus YCL011C, strain gbp2, hits give low values): 1.01
normalized growth (locus YCL016C, strain dcc1, hits give low values): 0.995
normalized growth (locus YCL029C, strain bik1, hits give low values): 0.557 (active)
normalized growth (locus YCL061C, strain MRC1, hits give low values): 1
normalized growth (locus YCL069W, strain vba3, hits give low values): 1
normalized growth (locus YCR088W, strain abp1, hits give low values): 0.984
normalized growth (locus YDL005C, strain med2, hits give low values): 0.987
normalized growth (locus YDL035C, strain GPR1, hits give low values): 1.02
normalized growth (locus YDL040C, strain nat1, hits give low values): 0.993
normalized growth (locus YDL074C, strain BRE1, hits give low values): 1.06
normalized growth (locus YDL101C, strain DUN1, hits give low values): 1.01
normalized growth (locus YDL134C, strain PPH21, hits give low values): 1
normalized growth (locus YDL185W, strain tfp1, hits give low values): 1.01
normalized growth (locus YDL192W, strain arf1, hits give low values): 0.0766 (active)
normalized growth (locus YDR001C, strain nth1, hits give low values): 1
normalized growth (locus YDR069C, strain doa4, hits give low values): 0.996
normalized growth (locus YDR101C, strain arx1, hits give low values): 0.371 (active)
normalized growth (locus YDR137W, strain rgp1, hits give low values): 0.908
normalized growth (locus YDR150W, strain NUM1, hits give low values): 1.02
normalized growth (locus YDR159W, strain sac3, hits give low values): 0.971
normalized growth (locus YDR162C, strain NBP2, hits give low values): 1.02
normalized growth (locus YDR195W, strain ref2): 0.979
normalized growth (locus YDR297W, strain sur2, hits give low values): 0.997
normalized growth (locus YDR318W, strain mcm21, hits give low values): 0.0671 (active)
normalized growth (locus YDR334W, strain swr1, hits give low values): 0.998
normalized growth (locus YDR335W, strain msn5, hits give low values): 0.993
normalized growth (locus YDR388W, hits give low values): 0.0597 (active)
normalized growth (locus YDR392W, strain spt3, hits give low values): 0.977
normalized growth (locus YDR502C, strain sam2, hits give low values): 0.0887 (active)
normalized growth (locus YEL003W, strain gim4, hits give low values): 0.997
normalized growth (locus YEL037C, strain rad23, hits give low values): 1
normalized growth (locus YEL061C, strain CIN8 (second series), hits give low values): 0.997
normalized growth (locus YEL061C, strain CIN8, hits give low values): 1
normalized growth (locus YER015W, strain faa2, hits give low values): 0.998
normalized growth (locus YER016W, strain bim1, hits give low values): 1.01
normalized growth (locus YER110C, hits give low values): 0.157 (active)
normalized growth (locus YER111C, strain swi4, hits give low values): 1.01
normalized growth (locus YER155C, strain BEM2 (second series), hits give low values): 0.986
normalized growth (locus YER155C, strain BEM2, hits give low values): 1.01
normalized growth (locus YER167W, strain BCK2, hits give low values): 1.02
normalized growth (locus YFR010W, strain ubp6, hits give low values): 1.01
normalized growth (locus YGL078C, strain dbp3, hits give low values): 0.095 (active)
normalized growth (locus YGL086W, strain mad1, hits give low values): 0.0546 (active)
normalized growth (locus YGL167C, strain pmr1, hits give low values): 0.991
normalized growth (locus YGL173C, strain kem1, hits give low values): 0.99
normalized growth (locus YGL227W, strain vid30, hits give low values): 0.981
normalized growth (locus YGL240W, strain doc1, hits give low values): 0.982
normalized growth (locus YGL248W, strain PDE1, hits give low values): 1.01
normalized growth (locus YGL253W, strain hxk2, hits give low values): 1.01
normalized growth (locus YGR078C, strain PAC10, hits give low values): 1.03
normalized growth (locus YGR135W, strain pre9, hits give low values): 0.0693 (active)
normalized growth (locus YGR229C, strain SMI1, hits give low values): 1.01
normalized growth (locus YGR252W, strain gcn5, hits give low values): 0.187 (active)
normalized growth (locus YHR013C, strain ard1, hits give low values): 0.997
normalized growth (locus YHR027C, strain rpn1, hits give low values): 0.996
normalized growth (locus YHR030C, strain SLT2, hits give low values): 1.01 and 0.984
normalized growth (locus YHR079C, strain IRE1 (second series), hits give low values): 0.407 (active)
normalized growth (locus YHR079C, strain IRE1, hits give low values): 0.979
normalized growth (locus YHR094C, strain hxt1, hits give low values): 0.0939 (active)
normalized growth (locus YHR129C, strain ARP1, hits give low values): 1.01
normalized growth (locus YHR142W, strain chs7, hits give low values): 0.986
normalized growth (locus YHR200W, strain rpn10, hits give low values): 0.0912 (active)
normalized growth (locus YIL066C, strain RNR3, hits give low values): 1.03
normalized growth (locus YIL073C, strain SPO22, hits give low values): 1.11
normalized growth (locus YIL125W, strain kgd1, hits give low values): 0.141 (active)
normalized growth (locus YIR030C, strain dcg1, hits give low values): 0.185 (active)
normalized growth (locus YJL092W, strain hpr5, hits give low values): 0.991
normalized growth (locus YJL095W, strain BCK1 (second series), hits give low values): 0.995
normalized growth (locus YJL095W, strain BCK1, hits give low values): 1 and 0.991
normalized growth (locus YJL115W, strain asf1, hits give low values): 0.988
normalized growth (locus YJL129C, strain trk1, hits give low values): 0.962
normalized growth (locus YJL134W, strain LCB3, hits give low values): 1.01
normalized growth (locus YJL154C, strain vps35, hits give low values): 0.987
normalized growth (locus YJL164C, strain tpk1, hits give low values): 0.995
normalized growth (locus YJL166W, strain qcr8, hits give low values): 0.975
normalized growth (locus YJL168C, strain set2, hits give low values): 0.123 (active)
normalized growth (locus YJL187C, strain SWE1 (second series), hits give low values): 1
normalized growth (locus YJR043C, strain POL32, hits give low values): 1.02
normalized growth (locus YJR066W, strain TOR1, hits give low values): 0.945
